Assay results as given in the supplement of paper PMC5499739.
Over roughly 16,000 sequences, “Z-score” has its median near -0.37; the highest 2% begin near 3.1. Only a selection was taken, and the highest values are over-represented in it overall.

These sequences were tested on RBM10 RRM1-ZnF-RRM2 (GST-tagged construct) (assay: RNAcompete 7-mer binding Z-score; higher = stronger binding preference).
Protocol: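 RNAcompete: 20 pmol GST-tagged RBM10 RNA-binding constructs were incubated with a designed RNA pool of about 241,000 sequences up to 41 nt (1.5 nmol) on glutathione beads for 30 min at 4 °C and washed. Bound RNAs were identified by microarray hybridisation. Each RNA 7-mer is scored by a one-sided Z-score of its enrichment, computed over probes that contain the 7-mer within longer pool sequences.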

Sequence	RNAcompete 7-mer binding Z-score
GAGUAGA	1.4
AUAAUCU	-0.65
CACGAAA	-0.366
UGGGUAA	2.38
ACUCACG	-0.708
CAAUGGG	3.4
AAGGGUA	4.27
GGUGCGA	1.58
GAGGAAU	1.71
GUGGUAG	2.26
CGGUAAA	0.352
GAAGGUA	4.04
GUCGUCC	-0.377
GCAAGGU	2.17
UACUUUA	-0.948
UUGGGAG	2.51
UGGGAUG	3.22
AGGGAUC	1.32
GGGGUUG	3.23
CGCAAAC	-0.588
CAGGGAA	3.07
CUAGACA	-0.621
UUAGAGG	1.24

Sequence	RNAcompete 7-mer binding Z-score
GAAUGGG	4.77
UUACAUU	-0.686
UCAUUAU	-0.621
GCAGCGG	2.14
UCGGAUG	0.512
GAGGGUC	1.39
UAGUCCA	-0.683
GUGGAAU	2.34
GAACAGA	0.745
AAGUUGC	-0.293
AAUCGCU	-0.825
ACAGGGU	3.11
GACAAGC	-0.0233
UCCAUUU	-0.872
UGAAGGU	2.14
UAGGAAG	1.94
GGGAUAA	3.36
AUGGUGG	3.33
ACGGGAC	2.19
UAGAUGG	2.16
CUGAGGG	1.53
GGUUGGU	1.94
UCUGUCC	-0.81

Sequence	RNAcompete 7-mer binding Z-score
CGCAAAG	-0.22
GGGAGGA	3.24
UUUGACG	-0.551
AUGCUCA	-0.766
UUCGUCG	-0.3
AUAAGGU	1.74
CAUUUGC	-1.04
GGGCGAG	3.88
CUUUAGG	-0.369
AAGUUAC	-0.289
AGGAGGC	1.72
GGGGAAU	3.13
GUGGUAU	1.08
AAAAAAA	-0.49
CGUGGGU	2.43
UUUCGAU	-0.664
AUGUGGG	3.6
UUGAGCA	-0.165
AGGUGGU	2.19
AUUAAUA	-0.544
UUGGGAU	1.9
CUCGUUC	-0.61
ACACAUG	-0.0962

Sequence	RNAcompete 7-mer binding Z-score
UGGGAUU	1.63
GCUGCGG	1.05
GAGGGGU	3.64
GCGGUGU	0.96
UGCAUAU	-0.49
UCUAACC	-0.737
CCCUCAG	-0.81
UCGGGGU	1.76
UGGGGGG	3.39
ACGGGUU	2.32
CAUGGGG	2.51
GGGUUGG	4.05
UAAGGGU	3.54
ACGGAGG	2.57
CUUAAAC	-0.646
AGGGGAU	3.41
GGGAAAG	4.49
UAGAAGU	0.319
GUGGGCA	3.48
GUUACUC	-0.581
GAGCGGC	1.42
GAAGUCG	0.428
GAGGAUA	2
